This is an account of results in ChEMBL document CHEMBL3988442, “University of Dundee, Small-Polar-MMV Screening Library” (2021).

About 25 (0.04%) of roughly 68,000 compounds showed an effect of 50% or more. The list comes from a sample in which strong results are over-represented; it also holds similar structures and randomly drawn compounds.

The target of this experiment is T1, Methionyl-tRNA synthetase, putative (Leishmania donovani (strain BPK282A1)) (UniProt E9BF75).
T1 sequence (whole entry): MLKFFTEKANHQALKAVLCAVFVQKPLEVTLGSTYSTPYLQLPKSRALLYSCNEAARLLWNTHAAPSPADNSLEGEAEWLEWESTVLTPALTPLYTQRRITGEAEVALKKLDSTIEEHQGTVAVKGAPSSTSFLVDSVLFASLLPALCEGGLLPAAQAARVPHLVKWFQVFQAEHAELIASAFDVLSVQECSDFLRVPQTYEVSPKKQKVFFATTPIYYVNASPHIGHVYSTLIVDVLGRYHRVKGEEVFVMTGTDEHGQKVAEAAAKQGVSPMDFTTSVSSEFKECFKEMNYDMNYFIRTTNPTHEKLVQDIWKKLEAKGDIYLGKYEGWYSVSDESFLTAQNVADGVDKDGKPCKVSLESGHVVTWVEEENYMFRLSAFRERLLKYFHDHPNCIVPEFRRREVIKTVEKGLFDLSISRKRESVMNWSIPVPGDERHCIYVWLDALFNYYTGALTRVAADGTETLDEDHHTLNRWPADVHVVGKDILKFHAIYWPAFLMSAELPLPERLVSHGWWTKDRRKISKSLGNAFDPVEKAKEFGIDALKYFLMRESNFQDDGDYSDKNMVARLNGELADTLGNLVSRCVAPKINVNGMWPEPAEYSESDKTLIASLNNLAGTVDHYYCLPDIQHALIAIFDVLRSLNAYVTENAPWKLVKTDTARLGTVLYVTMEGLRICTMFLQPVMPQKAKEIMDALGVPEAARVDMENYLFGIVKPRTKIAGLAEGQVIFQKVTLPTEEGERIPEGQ
The experiment in a line: Leishmania donovani Methionine tRNA synthetase (LdMetRS):v6. Primary screen assay. It counts as functional. More on the design: conc 80 nM, time 150 minutes.
Consider `Cc1ccnc(NCCNC(=O)CCNC(=O)c2ccccc2F)c1`, for which the inhibition was 34.8%. In the case of `CNc1cc(-c2ccccc2CN)c2cc[nH]c2n1` it was 23.4%. To `O=S(=O)(NCCSc1nncn1C1CC1)c1ccccc1` belongs 3.73%; to `O=C1N(Cc2ccccc2)C[C@H]2CN(Cc3ccccc3Cl)CCN12`, 12.1%; to `CC1=N[C@@]2(CC[C@@H]3CN(CC4CC4)C[C@@H]32)C(=O)N1CC(C)C`, 14.9%. For the molecule `Cc1nc(C)n(CC2CCCN2Cc2nc(C)c3ccccc3n2)n1` (centres undefined), the inhibition worked out at 57%. To `O=C(N[C@@H]1CN(Cc2cccs2)[C@@H]2CCCO[C@@H]21)c1cscn1` belongs 11.8%. With `CS(=O)(=O)NC[C@H]1OC[C@H]2CN(Cc3ccsc3)CC[C@H]21`, the inhibition was determined as 17.8%.

As for `c1ccc(CN2C[C@H]3CC[C@@H]2CN(Cc2nnc(C4CC4)o2)C3)cc1`, the inhibition is 12.8%. In the case of `Cc1nc(CN2C[C@@H]3CCCO[C@@H]3[C@H](NC(=O)CC3CC3)C2)cs1` it was 12.6%; in that of `CC(=O)N1CCN(c2ccc3ccc(C(=O)NC4CCCC4)cn23)CC1`, 52.9%.

As for `Oc1ccc(N(CCc2ccccc2)CCn2cncn2)cc1`, the inhibition stood at 70%. In the case of `CNC(=O)CC1COCCN1C(=O)C1(c2ccc(Cl)cc2)CCC1` (centres undefined) it was 7.45%; in that of `Cc1cc(C)n(-c2nc(NCCCO)c3c4c(sc3n2)CCCC4)n1`, 59.5%; in that of `Cc1cnc(CN2C[C@H]3C[C@H](Oc4ccccc4)C[C@H]3C2)cn1`, 0%. For the molecule `Cc1occc1C(=O)N1CCO[C@H]2[C@H](Oc3cccnc3)CC[C@@H]21`, the inhibition turned out to be 3.85%.

For the molecule `Cc1cnn(CCNCc2ccccc2F)c1`, the inhibition was determined as 13%. To `C1CC(CN2C[C@H]3CC[C@@H]2CN(Cc2nnc(C4CC4)o2)C3)C1` belongs 9.96%; to `CO[C@H]1CN(Cc2ccccc2F)[C@@H]2CCCO[C@H]12`, 10.8%.

In the case of `CS(=O)(=O)NC[C@]12COC[C@H]1CN(CCc1ccccc1)C2`, the inhibition was 13.1%. In the case of `CN(C(=O)c1cccc(C(=O)NCC(F)(F)F)c1)c1ccccc1` it was 3.94%; in that of `O=C(NC1CC1)[C@H]1CC[C@@H]2[C@@H](CCN2Cc2ccsc2)O1`, 6.67%; in that of `CCC(=O)N1CC[C@@H]2[C@H](CC1)N(Cc1cccc(C)n1)CCS2(=O)=O`, 14.2%.

`COCC(=O)N1C[C@H]2CC[C@@]3(N=C(c4ccccc4)NC3=O)[C@H]2C1`: the inhibition stood at 8.15%. Regarding `CC(C)c1nnc(NCCS(C)(=O)=O)s1`, the inhibition is 1.24%. In the case of `CCC(C)NC(=O)c1ccc(-c2ccco2)[nH]c1=O` (centres undefined) it was 86.2%; in that of `CS(=O)(=O)N1CC[C@H]2O[C@H](C(=O)NCCc3ccccn3)CC[C@H]21`, 7.41%; in that of `CCCN1C[C@H]2CC[C@@H]1CN(Cc1cccc(O)c1)C2`, 3.78%. In the case of `Cc1ccc(CN2CC[C@H]3OCC[C@@]3(C(=O)N3CCCO3)C2)o1`, the inhibition was determined as 6.85%. On to `Cc1ncc(CNc2cnccc2CO)s1`, for which the inhibition was 11.8%.

In the case of `CCCN1C[C@H]2CC[C@@H]1CN(C(=O)c1ccc(N(C)CCO)cc1)C2`, the inhibition amounted to 12.9%.

Regarding `CN(C)C(c1ccccn1)[C@H]1CC[C@H](CNC(=O)C2CC2)CC1` (some centres undefined), the inhibition is 16%.

Regarding `Cc1noc([C@@H]2CC[C@@H]3[C@@H](CCN3S(=O)(=O)c3ccccc3)O2)n1`, the inhibition amounted to 21.6%.

On to `c1csc(CN2C[C@@H](n3cccn3)[C@H]3OCCC[C@H]32)c1`, for which the inhibition was found to be 10.1%. To `CN1CCC(CO[C@H]2CN(C(=O)c3cccn3C)[C@@H]3COC[C@H]23)CC1` belongs 8.4%; to `O=S1(=O)C[C@@H]2[C@H](C1)N(Cc1cc(F)cc(F)c1)CCN2CCO`, 1.27%. Regarding `Cc1cccc(N2CC[C@@H]3[C@@H](CO[C@H]3CNC(=O)c3ccco3)C2)n1`, the inhibition was found to be 13.1%. To `CC(C)c1nc(N2CCC(N3CCSCC3)CC2)c2cnn(C)c2n1` belongs 12.3%; to `CCCSCC(=O)N1C[C@@H]2CC[C@H](C1)N(Cc1ccccn1)C2=O`, -1.42%. To `COc1cccc(-c2noc3c2CN(c2ncnc4c2CCC4)CC3)c1` belongs 52.3%. To `O=C([C@@H]1COC[C@H]2CN(C3CCCCC3)C[C@H]21)N1CCOCC1` belongs 14.6%.

For `Cn1ccnc1CN1C[C@H]2CN(S(C)(=O)=O)CCN2C1=O`, the inhibition came to 12%.

For the molecule `Cc1ccc(CN2CC[C@H]3CO[C@H](CN(C)C)[C@H]3C2)o1`, the inhibition amounted to 15.1%. For `COCCN1C(=O)CC[C@]12CC[C@@H](NCc1nccs1)CC2`, the inhibition turned out to be 7.27%. Regarding `CC(C)N1[C@H](CN2CCCC2)C[C@@H]2CN(Cc3cnn(C)c3)CC[C@@H]21`, the inhibition is 12.3%. To `O=C1NC[C@]2(CC[C@@H](C(=O)N3CCC(O)CC3)CC2)Oc2ccccc21` belongs 17.4%. In the case of `CC(C)CC(=O)N1CC[C@@H]2[C@H](CC1)N(Cc1cccnc1)CCS2(=O)=O` it was 15.2%.

On to `CC(C)CCNc1nnc(C(C)C)s1`, for which the inhibition came out at 80.1%. For the molecule `Cn1cc(CN2CC[C@H]3O[C@@H](C(=O)NC4CC4)CC[C@H]32)cn1`, the inhibition worked out at 3.76%. `CC(C)Cc1ncc(CNc2cnccc2CO)s1`: the inhibition amounted to 121%. To `CCCN1CCN(Cc2cccc(OC)c2)[C@H]2CS(=O)(=O)C[C@H]21` belongs 12.4%.

Consider `COC(=O)CNC(=O)c1cccc(C(=O)N(C)c2ccccc2)c1`, for which the inhibition was 95%. To `COC(=O)CCNC(=O)c1cccc(C(=O)N(C)c2ccccc2)c1` belongs 31.7%. `Cc1nc(CN2C[C@@H]3CN(C(=O)c4ccnnc4)C[C@@H]3C2=O)cs1`: the inhibition amounted to 13.1%.

On to `N#Cc1cccc(CN2C[C@H](OCC3CCOCC3)[C@H]3COC[C@H]32)c1`, for which the inhibition worked out at 14.8%.

For `CN(C)CCN1CC[C@H]2[C@@H]1CCN2Cc1ccc2c(c1)OCO2`, the inhibition came to 5.56%. On to `Cc1ncc(CN2CCOC(CNc3cccnn3)C2)s1` (centres undefined), for which the inhibition amounted to 13.2%. Consider `CCCC(C)NC(=O)c1ccc(-c2ccco2)[nH]c1=O` (centres undefined), for which the inhibition was determined as 9.58%. With `CCc1[nH]c2c(CNc3cncc(C(=O)N(C)C)n3)cc(F)cc2c1C`, the inhibition amounted to 28.6%.

For orientation: inhibition means the relative decrease from the control value, in per cent.
